Data as given in PubChem BioAssay (NCI).
About 79,000 compounds went through this panel and 15% of them were active in at least one assay; those are over-represented in the sample as a whole. Unmarked numbers belong to inactive results. Calls of active or inactive are those of the source. Rule as the data show it: active = growth inhibition above about 70%; inactive = the rest.

Key:
[1] = NCI Yeast Anticancer Drug Screen. Data for the rad50 strain (AID 155);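 also: 0% = growth of vehicle-only cultures of the same strain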; conditions: S. cerevisiae rad50 strain growth inhibition, stronger effect = higher value
Method in brief: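 Relative growth inhibition (compound vs vehicle) was measured in yeast with a defined repair-gene alteration.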

[2] = NCI Yeast Anticancer Drug Screen. Data for the mec2-1 strain (AID 157); conditions: S. cerevisiae mec2-1 strain, stronger effect = higher value
Method in brief: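 Strain: mec2-1 (DNA repair/cell cycle alteration). Compound exposure, then growth measured; inhibition expressed relative to vehicle.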

[3] = NCI Yeast Anticancer Drug Screen. Data for the sgs1 mgt1 strain (AID 161);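 also: 0% = growth of cultures given vehicle only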; conditions: S. cerevisiae sgs1 mgt1 strain, stronger effect = higher value
Method in brief: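 Inhibition of yeast growth, normalised to vehicle-treated controls, is reported for a strain bearing genetic alterations in DNA damage repair.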

[4] = NCI Yeast Anticancer Drug Screen. Data for the cln2 rad14 strain (AID 165);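 also: 0% = growth equal to vehicle treated cultures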; conditions: S. cerevisiae cln2 rad14 strain, stronger effect = higher value
Method in brief: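 Compounds are applied to the cln2 rad14 yeast strain, and growth is then compared with that of vehicle-treated cultures to give inhibition.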

[5] = NCI Yeast Anticancer Drug Screen. Data for the bub3 strain (AID 167); conditions: S. cerevisiae bub3 mutant strain, stronger effect = higher value
Method in brief: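 Screening used yeast with an engineered genetic alteration affecting cell cycle control. Compound-exposed cultures were compared with vehicle cultures, and reduced growth was taken as inhibition.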

[6] = NCI Yeast Anticancer Drug Screen. Data for the mlh1 rad18 strain (AID 175); conditions: S. cerevisiae mlh1 rad18 strain growth inhibition, stronger effect = higher value
Method in brief: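 Read-out is yeast growth inhibition, calculated against vehicle-only controls. The compound was applied to a strain engineered with DNA damage repair alterations.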

[7] = at 5.0 µM (retest, dose inferred, filed as 0.5)
[8] = at 50.0 µM (retest, dose inferred, filed as 5.0)

Row | Compound | growth inhibition [1, 7] | growth inhibition [1, 8] | growth inhibition ([1]; at 50.0 µM) | growth inhibition [2, 7] | growth inhibition [2, 8] | growth inhibition ([2]; at 50.0 µM) | growth inhibition [3, 7] | growth inhibition [3, 8] | growth inhibition ([3]; at 50.0 µM) | growth inhibition [4, 7] [%] | growth inhibition [4, 8] | growth inhibition ([4]; at 50.0 µM) | growth inhibition [5, 7] | growth inhibition [5, 8] | growth inhibition ([5]; at 50.0 µM) | growth inhibition [6, 7] | growth inhibition [6, 8] | growth inhibition ([6]; at 50.0 µM)
1 | CCCCCCCCCCCCCC1=NCC(C)(C)N1 | 83% (active) | 100% (active) | 99.2% (active) | 85% (active) | 100% (active) | 97.3% (active) | 91% (active) | 100% (active) | 99.7% (active) | 66 | 99% (active) | 97.8% (active) | 89% (active) | 100% (active) | 99.7% (active) | 82% (active) | 100% (active) | 99.5% (active)
2 | Nc1ccc2c(c1)CCc1ccccc1-2 | 1% | 40% | 83.3% (active) | -27% | 10% | 43.6% | 2% | 52% | 89.8% (active) | -5 | 8% | 50.4% | -7% | 65% | 81.5% (active) | 2% | 45% | 86.5% (active)
3 | O=c1[nH]c2cc(Cl)ccc2nc1/C=C(\O)c1ccc(N2CCN(c3ccc(/C(O)=C/c4nc5ccc(Cl)cc5[nH]c4=O)cc3)CC2)cc1 | 10% | 12% | 95.8% (active) | 0% | 19% | 96.3% (active) | -3% | -12% | 94.2% (active) | 17 | -10% | 90.8% (active) | 19% | -15% | 94.5% (active) | -25% | -7% | 94.2% (active)
4 | COc1ccc(N2C(=O)C(=O)N(c3ccccc3[N+](=O)[O-])C2=S)cc1 | 16% | 99% (active) | 86.3% (active) | -10% | 96% (active) | 90% (active) | 7% | 98% (active) | 86.2% (active) | 16 | 94% (active) | 72.2% (active) | 7% | 98% (active) | 78.2% (active) | 3% | 98% (active) | 83.9% (active)
5 | OCC(O)C(O)C(/C=N/Nc1ccccc1)=N/Nc1ccccc1 (configuration not stated) | 11% | 45% | 44% | 7% | 32% | 13.7% | 10% | 57% | 47.4% | 51 | 38% | 13.4% | 6% | -65% | -5.35% | 2% | 61% | 60.4%
6 | CCCCCCCOC(=O)c1cc2cc(C(CC)C(CC)c3ccc(O)cc3)ccc2oc1=O (configuration not stated) | 23% | 47% | 83.1% (active) | 37% | 23% | 91.3% (active) | 47% | 65% | 82% (active) | 30 | 74% (active) | 87.4% (active) | 11% | 45% | 68.9% | 41% | 57% | 88.9% (active)
7 | CN(C)Cc1ccccc1C(=O)C(=O)c1ccccc1CN(C)C | -9% | 48% | -3.15% | 1% | 70% (active) | 3% | -5% | 3% | -6.5% | 9 | 0% | 46.3% | 10% | 7% | 57.8% | -4% | 73% (active) | 6.45%
8 | CN(C)c1cc(N(C)C)c2cc(-c3ccccc3)sc2n1 | 11% | 98% (active) | 75.7% (active) | 3% | 99% (active) | 17.2% | 5% | 95% (active) | 94.6% (active) | -11 | 82% (active) | 7.65% | -5% | 93% (active) | 64% | 1% | 94% (active) | 63%
9 | C=CCOc1c(CCC)cc(CN)cc1CCC | -2% | 2% | 4.45% | -2% | -6% | -8.2% | 5% | 23% | 24.6% | 1 | -7% | 58.5% | -3% | 7% | 2.55% | -1% | 11% | 49.8%
10 | CC1(c2ccc(Cl)cc2)OC(=O)c2c1ccc1ccccc21 (configuration not stated) | 13% | 55% | 97.7% (active) | -1% | 53% | 93.6% (active) | 7% | 55% | 98% (active) | 2 | 47% | 88.8% (active) | 22% | 52% | 97.8% (active) | -1% | 75% (active) | 96% (active)
11 | O=C1/C(=C/c2ccc(Cl)cc2)CCC/C1=C\c1ccc(O)c(CN2CCCCC2)c1 | 31% | 52% | 2.4% | 2% | 17% | 1.75% | 7% | 20% | 69% | 7 | 24% | 51.9% | -48% | 17% | 72.3% (active) | 16% | 20% | 90.6% (active)
12 | CCOC(=O)C(/C=N\C(=S)Nc1c(CC)cccc1C(C)(C)C)=C(/O)c1ccccc1 | 7% | 61% | 51.5% | 0% | 46% | 49% | 17% | 35% | 64.5% | -13 | 43% | 67.2% | -8% | 73% (active) | 55.6% | 4% | 48% | 63%
13 | COc1ccc(/C(O)=C/c2nc3ccc([N+](=O)[O-])cc3[nH]c2=O)cc1 | 12% | 70% (active) | 78.9% (active) | 1% | 57% | 49.5% | -2% | 67% | 92.6% (active) | 3 | 77% (active) | 80.7% (active) | 2% | 46% | 26.9% | 2% | 68% | 90.8% (active)
14 | Cc1ccc(S(=O)(=O)N/N=C/c2cc(I)cc([N+](=O)[O-])c2O)cc1 | 17% | 91% (active) | 89.3% (active) | 13% | 92% (active) | 95.8% (active) | 23% | 93% (active) | 97.7% (active) | 9 | 94% (active) | 91.3% (active) | 8% | 97% (active) | 88.8% (active) | 21% | 94% (active) | 96.5% (active)
15 | Cc1ccc(CN2CC(=O)N3Cc4ccccc4CN3C(=O)C2)cc1 | -1% | -3% | -3.95% | -6% | -15% | 6.6% | 4% | 4% | 10.4% | 0 | -3% | -8.8% | 5% | 30% | 83.4% (active) | -5% | -2% | -20.2%
16 | O=c1c2cc3c(cc2c2cccc4c2n1CCC4)OCO3 | -1% | 44% | 71.2% (active) | 0% | 12% | 23.4% | -4% | 13% | 25.4% | -3 | 6% | 42.4% | 2% | 31% | 20.4% | -2% | 15% | 53.7%
17 | COc1cc(C/C=C/c2ccccc2)c(OC)cc1O | 18% | 30% | 63.6% | 18% | 24% | 61.7% | 15% | 37% | 54.4% | 18 | 29% | 76% (active) | 20% | 29% | 64.8% | 17% | 35% | 48.5%
18 | COc1c(I)cc(I)c(O)c1I | 6% | 39% | 94.4% (active) | 10% | 80% (active) | 93.8% (active) | 7% | 64% | 91% (active) | 10 | 36% | 88.1% (active) | 3% | 36% | 69.9% | 9% | 77% (active) | 94.2% (active)
19 | N#CSc1ccc(O)cc1 | 0% | 95% (active) | 94.3% (active) | 1% | 97% (active) | 96.2% (active) | 4% | 97% (active) | 92.6% (active) | 3 | 97% (active) | 93.8% (active) | 0% | 96% (active) | 96.4% (active) | 1% | 95% (active) | 93.3% (active)
